According to PubChem BioAssay (NCI):
About 79,000 compounds went through this panel and 15% of them were active in at least one assay; those are over-represented in the sample as a whole. The source made the active and inactive calls. Cut-off read from the data, not from the text of the source: active = growth inhibition above about 70%; inactive = the rest.

Columns and labels:
[1] = NCI Yeast Anticancer Drug Screen. Data for the mec2-1 strain (AID 157); conditions: S. cerevisiae mec2-1 strain, active compounds read high
How it was run: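 Using mec2-1 yeast: add compound, measure growth, express inhibition versus vehicle-treated cultures.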

[2] = NCI Yeast Anticancer Drug Screen. Data for the rad14 strain (AID 159);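 note: 0% = growth of vehicle-treated control cultures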; conditions: S. cerevisiae rad14 strain growth inhibition, active compounds read high
How it was run: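 Here, inhibition of yeast growth was measured after compound exposure, using a strain with a genetic defect in DNA damage repair and vehicle-treated cultures as the reference.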

[3] = NCI Yeast Anticancer Drug Screen. Data for the sgs1 mgt1 strain (AID 161);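 note: 0% = growth of cultures given vehicle only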; conditions: S. cerevisiae sgs1 mgt1 strain, active compounds read high
How it was run: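 Compounds are added to genetically altered yeast, and growth is compared with cultures given vehicle alone to give percent inhibition.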

[4] = NCI Yeast Anticancer Drug Screen. Data for the CLN2oe strain (AID 163);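 note: 0% = growth of vehicle-only control cultures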; conditions: S. cerevisiae CLN2oe strain, active compounds read high
How it was run: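 Whole-cell yeast growth assay. A strain engineered for altered cell-cycle control received compound, and inhibition relative to vehicle-treated cultures was recorded.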

[5] = NCI Yeast Anticancer Drug Screen. Data for the cln2 rad14 strain (AID 165);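 note: 0% = growth equal to vehicle treated cultures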; conditions: S. cerevisiae cln2 rad14 strain, active compounds read high
How it was run: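 Yeast strain cln2 rad14, bearing defects in cell cycle control and DNA repair, serves as the test system; values reflect growth inhibition compared with vehicle.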

[6] = NCI Yeast Anticancer Drug Screen. Data for the bub3 strain (AID 167); conditions: S. cerevisiae bub3 mutant strain, active compounds read high
How it was run: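 Whole-cell yeast assay. The mutant strain was incubated with compounds, and growth inhibition was determined by comparison with vehicle-treated cells.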

[7] = NCI Yeast Anticancer Drug Screen. Data for the wt2 strain (AID 169);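 note: 0% = growth of vehicle-treated yeast cultures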; conditions: S. cerevisiae wt2 strain growth inhibition, active compounds read high
How it was run: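 Treated yeast vs. vehicle-treated yeast: growth inhibition determined.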

[8] = NCI Yeast Anticancer Drug Screen. Data for the mlh1 strain (AID 171);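 note: 0% = growth of vehicle-treated control cultures of the same strain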; conditions: S. cerevisiae mlh1 strain growth inhibition, active compounds read high
How it was run: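 A yeast strain with a defined genetic lesion serves as the test organism. Cultures receive compound or vehicle, and growth is measured.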

[9] = NCI Yeast Anticancer Drug Screen. Data for the sgs1 strain (AID 173);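 note: 0% = growth of vehicle-only control cultures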; conditions: S. cerevisiae sgs1 mutant, active compounds read high
How it was run: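 A genetically defined yeast mutant is incubated with the test compound, and its growth is compared to that of the same strain given vehicle.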

[10] = NCI Yeast Anticancer Drug Screen. Data for the mlh1 rad18 strain (AID 175); conditions: S. cerevisiae mlh1 rad18 strain growth inhibition, active compounds read high
How it was run: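 Steps: expose repair-defective yeast to compound; measure growth; express inhibition against vehicle-treated controls.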

[11] = NCI Yeast Anticancer Drug Screen. Data for the rad18 strain (AID 177); conditions: S. cerevisiae rad18 mutant growth inhibition, active compounds read high
How it was run: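 Measured value is growth inhibition of a yeast strain bearing a DNA repair alteration, referenced to vehicle-treated cells.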

[12] = NCI Yeast Anticancer Drug Screen. Data for the rad52 strain (AID 147);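 note: 0% = growth of vehicle-treated control cultures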; conditions: S. cerevisiae rad52 mutant growth inhibition, active compounds read high
How it was run: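 Here a repair-compromised yeast strain receives each compound; its growth is then quantified and normalised to vehicle-only controls.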

[13] = NCI Yeast Anticancer Drug Screen. Data for the wt1 strain (AID 149);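 note: 0% = growth of vehicle-treated wt1 cultures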; conditions: S. cerevisiae wt1 strain (SPY 50644) growth inhibition, active compounds read high
How it was run: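 Measured: growth of wt1 yeast under compound versus vehicle treatment, reported as inhibition.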

[14] = NCI Yeast Anticancer Drug Screen. Data for the rad50EPP+ strain (AID 151);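 note: 0% = growth of vehicle-treated control cultures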; conditions: S. cerevisiae rad50 mutant strain, active compounds read high
How it was run: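 Read-out is yeast growth inhibition relative to vehicle; cells used were the rad50EPP+ strain.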

[15] = NCI Yeast Anticancer Drug Screen. Data for the mgt1 strain (AID 153); conditions: S. cerevisiae mgt1 mutant growth inhibition, active compounds read high
How it was run: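 Measured: inhibition of mgt1 yeast growth by compound, normalized to vehicle-treated cultures.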

[16] = NCI Yeast Anticancer Drug Screen. Data for the rad50 strain (AID 155);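 note: 0% = growth of vehicle-only cultures of the same strain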; conditions: S. cerevisiae rad50 strain growth inhibition, active compounds read high
How it was run: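 Growth of the mutant yeast was measured after compound exposure and referenced to vehicle-treated cultures.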

[17] = at 5.0 µM (retest, dose inferred, filed as 0.5)
[18] = at 50.0 µM (retest, dose inferred, filed as 5.0)

Measured: growth inhibition

CC1(Cl)CC(C)(/C=C/Cl)C(Cl)CC1Cl (centres undefined)
active: [10]; at 50.0 µM 79.4%
inactive: [1]; [17] 9% | [1]; at 11.0 µM 6% | [1]; at 33.0 µM 20% | [1]; [18] 7% | [1]; at 50.0 µM 19.1% | [1]; at 100.0 µM 46% | [2]; at 1.2 µM 4% | [2]; at 3.7 µM 1% | [2]; at 11.0 µM 5% | [2]; at 33.0 µM 16% | [2]; at 100.0 µM 48% | [3]; [17] 1% | [3]; [18] -17% | [3]; at 50.0 µM 51% | [4]; at 1.2 µM 3% | [4]; at 3.7 µM 5% | [4]; at 11.0 µM 8% | [4]; at 33.0 µM 23% | [4]; at 100.0 µM 49% | [5]; [17] 40% | [5]; [18] -20% | [5]; at 50.0 µM 45% | [6]; at 1.2 µM 2% | [6]; at 3.7 µM 0% | [6]; [17] -3% | [6]; at 11.0 µM 2% | [6]; at 33.0 µM 12% | [6]; [18] -8% | [6]; at 50.0 µM 15.4% | [6]; at 100.0 µM 31% | [7]; at 1.2 µM 0% | [7]; at 3.7 µM 1% | [7]; at 11.0 µM 3% | [7]; at 33.0 µM 16% | [7]; at 100.0 µM 50% | [8]; at 1.2 µM 2% | [8]; at 3.7 µM 1% | [8]; at 11.0 µM 4% | [8]; at 33.0 µM 14% | [8]; at 100.0 µM 41% | [9]; at 1.2 µM 4% | [9]; at 3.7 µM 2% | [9]; at 11.0 µM 2% | [9]; at 33.0 µM 28% | [9]; at 100.0 µM 64% | [10]; [17] 8% | [10]; [18] -23% | [11]; at 1.2 µM 5% | [11]; at 3.7 µM 5% | [11]; at 11.0 µM 12% | [11]; at 33.0 µM 30% | [11]; at 100.0 µM 48%

COc1cc2ccccc2c2cc([N+](=O)[O-])oc12
active: [12]; at 1.2 µM 82% | [12]; at 3.7 µM 88% | [12]; at 11.0 µM 91% | [12]; at 33.0 µM 91% | [12]; at 100.0 µM 91% | [14]; at 1.2 µM 82% | [14]; at 3.7 µM 86% | [14]; at 11.0 µM 91% | [14]; at 33.0 µM 90% | [14]; at 100.0 µM 88% | [16]; at 1.2 µM 79% | [16]; at 3.7 µM 88% | [16]; [17] 75% | [16]; at 11.0 µM 92% | [16]; at 33.0 µM 91% | [16]; [18] 76% | [16]; at 50.0 µM 78.2% | [16]; at 100.0 µM 88% | [1]; at 100.0 µM 78% | [2]; at 1.2 µM 91% | [2]; at 3.7 µM 93% | [2]; at 11.0 µM 95% | [2]; at 33.0 µM 94% | [2]; at 100.0 µM 93% | [3]; [17] 73% | [3]; [18] 76% | [5]; [17] 91% | [5]; [18] 84% | [5]; at 50.0 µM 84.3% | [9]; at 1.2 µM 79% | [9]; at 3.7 µM 84% | [9]; at 11.0 µM 89% | [9]; at 33.0 µM 89% | [9]; at 100.0 µM 89% | [10]; [17] 89% | [10]; [18] 88% | [10]; at 50.0 µM 88.3%
inactive: [13]; at 1.2 µM 4% | [13]; at 3.7 µM 6% | [13]; at 11.0 µM 15% | [13]; at 33.0 µM 29% | [13]; at 100.0 µM 36% | [15]; at 1.2 µM 2% | [15]; at 3.7 µM 11% | [15]; at 11.0 µM 26% | [15]; at 33.0 µM 43% | [15]; at 100.0 µM 59% | [1]; at 1.2 µM 23% | [1]; at 3.7 µM 39% | [1]; [17] 45% | [1]; at 11.0 µM 55% | [1]; at 33.0 µM 65% | [1]; [18] 62% | [1]; at 50.0 µM 53% | [3]; at 50.0 µM 60.9% | [4]; at 1.2 µM -8% | [4]; at 3.7 µM -6% | [4]; at 11.0 µM 4% | [4]; at 33.0 µM 19% | [4]; at 100.0 µM 24% | [6]; at 1.2 µM -21% | [6]; at 3.7 µM -21% | [6]; [17] 2% | [6]; at 11.0 µM -1% | [6]; at 33.0 µM 5% | [6]; [18] 14% | [6]; at 50.0 µM 3.55% | [6]; at 100.0 µM 7% | [7]; at 1.2 µM 5% | [7]; at 3.7 µM 11% | [7]; at 11.0 µM 23% | [7]; at 33.0 µM 36% | [7]; at 100.0 µM 51% | [8]; at 1.2 µM 7% | [8]; at 3.7 µM 10% | [8]; at 11.0 µM 21% | [8]; at 33.0 µM 41% | [8]; at 100.0 µM 60%

CSc1ccccc1[As](C)C
active: [12]; at 11.0 µM 84% | [12]; at 33.0 µM 99% | [12]; at 100.0 µM 99% | [13]; at 11.0 µM 88% | [13]; at 33.0 µM 99% | [13]; at 100.0 µM 99% | [14]; at 11.0 µM 74% | [14]; at 33.0 µM 98% | [14]; at 100.0 µM 99% | [15]; at 11.0 µM 75% | [15]; at 33.0 µM 99% | [15]; at 100.0 µM 99% | [16]; [17] 96% | [16]; at 11.0 µM 86% | [16]; at 33.0 µM 98% | [16]; [18] 99% | [16]; at 50.0 µM 99.3% | [16]; at 100.0 µM 99% | [1]; [17] 90% | [1]; at 11.0 µM 92% | [1]; at 33.0 µM 99% | [1]; [18] 99% | [1]; at 50.0 µM 99.5% | [1]; at 100.0 µM 99% | [2]; at 11.0 µM 87% | [2]; at 33.0 µM 99% | [2]; at 100.0 µM 100% | [3]; [17] 97% | [3]; [18] 99% | [3]; at 50.0 µM 99.5% | [4]; at 33.0 µM 99% | [4]; at 100.0 µM 98% | [5]; [18] 98% | [5]; at 50.0 µM 98.1% | [6]; at 11.0 µM 77% | [6]; at 33.0 µM 99% | [6]; at 50.0 µM 98.8% | [6]; at 100.0 µM 99% | [7]; at 11.0 µM 85% | [7]; at 33.0 µM 99% | [7]; at 100.0 µM 99% | [8]; at 11.0 µM 90% | [8]; at 33.0 µM 99% | [8]; at 100.0 µM 100% | [9]; at 11.0 µM 95% | [9]; at 33.0 µM 99% | [9]; at 100.0 µM 99% | [10]; [17] 97% | [10]; [18] 99% | [10]; at 50.0 µM 99.5% | [11]; at 11.0 µM 92% | [11]; at 33.0 µM 99% | [11]; at 100.0 µM 99%
inactive: [12]; at 1.2 µM 1% | [12]; at 3.7 µM 16% | [13]; at 1.2 µM -1% | [13]; at 3.7 µM 15% | [14]; at 1.2 µM 1% | [14]; at 3.7 µM 11% | [15]; at 1.2 µM -1% | [15]; at 3.7 µM 16% | [16]; at 1.2 µM 7% | [16]; at 3.7 µM -15% | [1]; at 1.2 µM 2% | [1]; at 3.7 µM 24% | [2]; at 1.2 µM 5% | [2]; at 3.7 µM 26% | [4]; at 1.2 µM -4% | [4]; at 3.7 µM -1% | [4]; at 11.0 µM 32% | [5]; [17] 27% | [6]; at 1.2 µM -6% | [6]; at 3.7 µM 13% | [6]; [17] 1% | [6]; [18] 50% | [7]; at 1.2 µM -1% | [7]; at 3.7 µM 21% | [8]; at 1.2 µM 1% | [8]; at 3.7 µM 20% | [9]; at 1.2 µM 4% | [9]; at 3.7 µM 34% | [11]; at 1.2 µM 8% | [11]; at 3.7 µM 43%
